The source of these data is PubChem BioAssay AID624305 (National Center for Advancing Translational Sciences (NCATS), 2012).

Results filed as inconclusive are left out. Entries that show only a call come without a potency. The source made the active and inactive calls. Calls come from the whole dose curve; as a rule, active = well fitted activation curve with a large enough effect; inconclusive = small, poorly fitted or top-dose-only effect; inactive = no such curve, though single readings can be large or run the other way.
Potency is the fitted concentration of half-maximal effect.

A short description of the experiment: qHTS assay for re-activators of p53 using a Luc reporter: Hit Validation. Note: nearly all actives have a fitted effect of over 75% in size. Particulars: p53-responsive luciferase reporter cells, luminescence, H1299 line expressing heat-sensitive Ala138Val p53; series mostly up to 46.1 µM. The method, boiled down:
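H1299 (p53-null) cells stably carrying p53-A138V and a BP100-luciferase reporter, 1000 cells/well, treated 24 h at 37 deg C. Compounds at several concentrations, 1:5 dilution; nocodazole control; luminescence read after 10 min with detection reagent.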
(In general: qHTS replaces the single test concentration by a dilution series.)
As for `COc1ccc(/C=N/Nc2nncc3ccccc23)cc1`, the Potency is 73.1 nM (active). Regarding `Cc1cc([N+](=O)[O-])ccc1NC(=O)/C=C/c1cccs1`, the Potency entry was “inactive”. With `Cc1cccc(/C(N)=N/OC(=O)c2ccc3c(c2)OCO3)c1` the figure was 9200 nM (active); with `Oc1[nH]c2ccccc2c1C=Nc1ccc2c(c1)OCCO2`, 326 nM (active); with `O=C1CC(c2ccc3c(c2)OCCO3)Oc2ccc([N+](=O)[O-])cc21` (stereo not drawn), 2590 nM (active). The same measure for `Clc1ccc(-c2nnc(N3CCCC3)nn2)cc1`: 731 nM (active). With `COc1ccc(/C(O)=C2/C(=O)C(=O)N(CCN3CCOCC3)C2c2ccccn2)cc1` (stereo not drawn) the entry was “inactive”; with `O=C(Nc1ccc(N2CCCCCC2)cc1)c1ccc[nH]1`, 1160 nM (active).

For the compound `COc1ccc(/C(N)=N/OC(=O)c2cccs2)cc1`, the Potency was 5170 nM (active).

Consider `N#C/C(=C/c1ccccc1[N+](=O)[O-])c1nc(C2CC2)cs1`, for which the Potency is 5800 nM (active).

Take `O=C(/C(=N/N=C/c1ccc(O)c(O)c1)c1ccccc1)c1ccccc1`: the Potency entry is “inactive”. The same measure for `COc1ccnc(CSC(N)=Nc2ccccc2OC)c1`: “inactive”.

Take `O=C(Nc1cnc2ccccc2c1)C1COc2ccccc2O1` (stereo not drawn): the Potency was 9200 nM (active). For `Cc1cccc(NC2SC(=O)N(c3ccccc3)C2=O)c1` (stereo not drawn), the Potency entry is “inactive”.

Turning to `CCC(=O)c1ccc(OC(=O)Cc2ccc(OC)cc2)cc1`, the Potency entry was “inactive”. With `CC(=O)NC1=C(Nc2ccc(N(C)C)cc2)C(=O)c2ccccc2C1=O` the figure was 9200 nM (active); with `O=C(Nc1nnc(-c2cccs2)o1)c1cccc(C(F)(F)F)c1`, “inactive”. The same measure for `Oc1ccccc1-c1cc(-c2ccccc2)n[nH]1`: 3660 nM (active). The same measure for `COc1ccc2cc(C3(C)NC(=O)N(CC(=O)Nc4c(C)n(C)n(-c5ccccc5)c4=O)C3=O)ccc2c1` (stereo not drawn): “inactive”. Take `CC(=O)N(C)c1ccc(NC(=O)CCN2C(=O)c3ccccc3C2=O)cc1`: the Potency entry is “inactive”. Regarding `CCOC(=O)CC(=O)Nc1ccc(C(=O)OCC)cc1`, the Potency result is “inactive”. Take `O=C1c2cccc3cc([N+](=O)[O-])cc(c23)C(=O)N1CCN1CCCC1`: the Potency entry was “inactive”. For `CCCCn1c(O)c(N=Nc2ccccc2O)c2ccccc21`, the Potency result was “inactive”. With `CCCN(C(=O)c1cccc(S(=O)(=O)N2CCCc3ccccc32)c1)C1CCS(=O)(=O)C1` (stereo not drawn) the entry was “inactive”; with `O=C(Nc1ncc(Cc2ccccc2)s1)c1cccs1`, 2590 nM (active). The same measure for `CCC(=O)Nc1ccc2oc(-c3cccc(C)c3)nc2c1`: 73.1 nM (active); for `COc1ccccc1-c1nc(-c2ccc(Br)o2)no1`: 366 nM (active). In the case of `CCSc1nnc(SCC(=O)NC2CCCCC2)s1`, the Potency result is “inactive”. Turning to `CC(C)NC(=S)N1CCN(S(C)(=O)=O)CC1`, the Potency entry was “inactive”. The same measure for `CC(OC(=O)c1cccc([N+](=O)[O-])c1)C(=O)N1CCc2ccccc21` (stereo not drawn): “inactive”; for `CC(=O)Oc1ccc(Cl)cc1/C=C/c1ccc2ccccc2n1`: 4610 nM (active); for `C/C(=N\NC(=O)c1cccs1)C(C)(C)C`: “inactive”. With `COc1ccccc1C(=O)NC(=S)NNC(=O)c1sc2ccccc2c1Cl` the entry was “inactive”; with `O=C(Nc1ccc(NC(=O)C2CCCCC2)cn1)c1ccco1`, 2590 nM (active). The same measure for `Cc1ccc(/C=N/NC(=O)c2cccs2)s1`: 5800 nM (active); for `Cc1ccc(C)c(OCC(O)CN2C(C)CCCC2C)c1` (stereo not drawn): “inactive”. Turning to `COCCn1c(SCC(=O)c2c(N)n(C3CC3)c(=O)[nH]c2=O)nnc1-c1cccc(C)c1`, the Potency entry was “inactive”. `CC1(C)NC(=O)N(CC(=O)N2CCN(S(=O)(=O)c3ccccc3C(F)(F)F)CC2)C1=O`: the Potency entry is “inactive”.
